From PubChem BioAssay
FBW7 act: FBW7 E3 ligase activators, primary screen, biochemical, AlphaScreen, human; AlphaScreen FBW7–phospho-cyclin E peptide binding, activator screen; normalized activity (activation), % at 26.1 µM; actives 0.13% (n = 650,000); AID 1259310, 2017; in the data active = normalized activity above about 1.9%;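 also: purified mutant Fbw7 with reduced substrate affinity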
MITF inh: MITF inhibitors, primary screen, biochemical, AlphaScreen, human | AlphaScreen MITF homodimerization, bead proximity signal | AID 1259374, 2018 | actives 0.91% (n = 650,000) | inhibition, % at 2.6 µM; in the data active = inhibition above about 50%;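 also: 0% = vehicle wells with protein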
Target sequence (O75030 whole entry, looked up): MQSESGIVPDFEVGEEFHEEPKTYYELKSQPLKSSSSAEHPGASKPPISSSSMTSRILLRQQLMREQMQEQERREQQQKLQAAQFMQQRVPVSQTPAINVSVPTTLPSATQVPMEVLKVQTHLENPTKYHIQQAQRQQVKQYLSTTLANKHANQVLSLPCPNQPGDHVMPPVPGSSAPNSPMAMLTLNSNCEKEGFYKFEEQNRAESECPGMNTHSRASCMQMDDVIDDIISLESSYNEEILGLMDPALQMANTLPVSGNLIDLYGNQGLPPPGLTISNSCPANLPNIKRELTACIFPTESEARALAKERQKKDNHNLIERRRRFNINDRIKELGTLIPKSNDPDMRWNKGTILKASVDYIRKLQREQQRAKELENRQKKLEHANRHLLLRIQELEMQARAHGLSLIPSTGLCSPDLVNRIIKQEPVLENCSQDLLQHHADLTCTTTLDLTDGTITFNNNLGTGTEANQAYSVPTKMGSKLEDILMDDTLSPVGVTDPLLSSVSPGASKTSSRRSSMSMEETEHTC
TEAD-YAP block: TEAD-YAP interaction inhibition, primary screen, TEAD-YAP interaction inhibitor project, luminescence, HEK-TIYL cells; AID 1259422, 2018; inhibition, % at 9.12 µM; actives 1.4% (n = 640,000); TEAD-Gal4/YAP UAS-luciferase luminescence; in the data active = inhibition above about 32%;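 also: 0% = median of test compound wells and 100% = reference inhibitor wells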
GPR151 activ: activators of human GPR151, primary screen, cell-based, PathHunter beta-arrestin, luminescence; G-protein coupled receptor 151 (Homo sapiens), Q8TDV0; PathHunter beta-arrestin GPR151 cells; activation, % at 11.2 µM; actives 1% (n = 650,000); AID 1508602, 2020; in the data active = activation above about 4.9%;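 also: 0% = median of compound wells and 100% = cells with positive control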
Starred values were filed as active, the others as inactive. Most compounds without a hit are left out; they make up all but 3.5% or so of the library.

For CN(C)CCN(Cc1ccccc1)Cc1ccccc1O the results were FBW7 act 0.5, MITF inh -349.1, TEAD-YAP block -0.6 and GPR151 activ -0.5.
O=C(c1ccco1)N1CCN(c2ncc(-c3ccccc3CO)n3ccnc23)CC1 was read as FBW7 act 6.7*, MITF inh -3.8, TEAD-YAP block -1.5 and GPR151 activ -3.9.
`COC(=O)C12CC3CC(CC(NC(=O)c4cnccn4)(C3)C1)C2` gave FBW7 act -0.1, MITF inh 6.4, TEAD-YAP block 4.5 and GPR151 activ -0.6.
Screening Cc1c(C(C)NC(=O)c2cc(COc3cccc4cnccc34)on2)cnn1C (stereo not given) returned FBW7 act 0.1, MITF inh 11.6, TEAD-YAP block 43.0* and GPR151 activ -1.2.
Screening OC1(C#CCN2CCCCC2)c2ccccc2C2CCCC21 (stereo not given) returned FBW7 act 0.0, MITF inh -28.9, TEAD-YAP block -3.1 and GPR151 activ 1.2.
For C#CCOC(=O)CCCC(=O)Nc1ccc([N+](=O)[O-])cc1Cl the results were FBW7 act -0.1, MITF inh 5.7, TEAD-YAP block 3.9 and GPR151 activ 0.4.
For O=c1cc2oc3cc(O)c(O)cc3c(-c3ccc([N+](=O)[O-])o3)c-2cc1O the results were FBW7 act -0.4, MITF inh 105.9*, TEAD-YAP block 5.7 and GPR151 activ -1.3.
For Oc1ccccc1NC(c1cccnc1)c1ccc2cccnc2c1O (stereo not given) the results were FBW7 act -0.3, MITF inh 97.8*, TEAD-YAP block 6.6 and GPR151 activ -1.4.
COc1ccccc1-c1ccnc(Nc2ccc(S(N)(=O)=O)cc2)n1 was read as FBW7 act 0.8, MITF inh 67.6*, TEAD-YAP block 34.4* and GPR151 activ 1.0.
Screening O=C(Nc1ccc(F)cc1)C(=O)N(C1CCCC1)C(C(=O)NC1CCCC1)c1ccco1 (stereo not given) returned FBW7 act 0.2, MITF inh 11.9, TEAD-YAP block -4.8 and GPR151 activ -1.1.
Screening CCn1c2c(n[n+]1[O-])C(=O)c1ccccc1C2=O returned FBW7 act -0.3, MITF inh -0.5, TEAD-YAP block 100.7* and GPR151 activ -5.3.
Screening COc1ccc(/C=C2\C=C(c3ccccc3)N(c3cc(C)ccc3C)C2=O)cc1 returned FBW7 act 0.0, MITF inh -9.2, TEAD-YAP block 41.8* and GPR151 activ 0.4.
`CC1CCN(S(=O)(=O)c2ccc3c(c2)oc(=O)n3CC(=O)N2CCCC(C)C2)CC1` (stereo not given) gave FBW7 act -0.3, MITF inh -2.9, TEAD-YAP block -3.6 and GPR151 activ 0.9.
Screening CCCCCn1c(SCC(=O)C(C)(C)C)nc2cc(C(=O)Nc3cccc(Cl)c3)ccc2c1=O returned FBW7 act 0.0, MITF inh 13.4, TEAD-YAP block 3.2 and GPR151 activ 0.8.
Screening COc1cc(C=O)ccc1OCc1ccc(C(=O)O)cc1 returned FBW7 act -0.1, MITF inh -13.4, TEAD-YAP block -6.7 and GPR151 activ 1.4.
For O=C(Cn1ncc2c(=O)oc3ccccc3c21)N(Cc1cccs1)C1CCCC1 the results were FBW7 act -0.1, MITF inh 3.9, TEAD-YAP block 2.1 and GPR151 activ -1.6.
`O=S(=O)(NCc1ccccn1)c1ccc(Cc2ccc(S(=O)(=O)NCc3ccccn3)cc2)cc1` gave FBW7 act -0.2, MITF inh 8.2, TEAD-YAP block 58.9* and GPR151 activ 0.3.
Screening c1cnc(Nc2nc(NC3CC3)c3ncn(-c4ccsc4)c3n2)cn1 returned FBW7 act 0.0, MITF inh 10.9, TEAD-YAP block 34.4* and GPR151 activ 0.8.
`COc1ccc(CN2CCN(C(=O)c3c(OC)cccc3OC)CC2)c(OC)c1` gave FBW7 act -0.1, MITF inh 11.5, TEAD-YAP block 2.0 and GPR151 activ 2.3.
Screening CCCc1nnc(SCC(=O)N2CCOCC2)n1CC returned FBW7 act 0.0, MITF inh 2.3, TEAD-YAP block -4.5 and GPR151 activ 0.9.
Screening CCOc1ccccc1N1CCN(C(=O)c2cc(OC)c(OC)c(OC)c2)CC1 returned FBW7 act 0.0, MITF inh -4.2, TEAD-YAP block 64.0* and GPR151 activ 0.6.
`O=C(COc1ccc(S(=O)(=O)NC2CCCCC2)cc1)NC1CCCCCC1` gave FBW7 act 0.8, MITF inh 4.4, TEAD-YAP block 34.5* and GPR151 activ 1.4.
Screening Cn1c(SCC(=O)N2CCCC2)nnc1-c1ccccc1O returned FBW7 act -0.1, MITF inh 24.2, TEAD-YAP block 57.8* and GPR151 activ -0.9.
`Cc1ccc(C)c(OCC(=O)Nc2nccs2)c1` gave FBW7 act -0.2, MITF inh 12.1, TEAD-YAP block -13.5 and GPR151 activ -2.0.
Screening CC(=O)N1CCN(c2ccc(NC(=O)c3ccccc3F)cc2)CC1 returned FBW7 act -0.1, MITF inh 6.0, TEAD-YAP block -32.0 and GPR151 activ -1.1.
`CCn1c2ccccc2c2cc(CN3CCN(Cc4cc(OC)c(O)c(OC)c4)CC3)ccc21` gave FBW7 act -0.1, MITF inh 46.2, TEAD-YAP block -5.8 and GPR151 activ 0.9.
`COc1ccccc1-c1cnc(N)c(NCCCO)n1` gave FBW7 act 0.7, MITF inh 14.7, TEAD-YAP block 4.8 and GPR151 activ 0.4.
For Cc1cc(C)nc(SCc2cc(=O)c(OC(=O)c3cccc4ccccc34)co2)n1 the results were FBW7 act -0.2, MITF inh 0.1, TEAD-YAP block -0.6 and GPR151 activ -0.9.
For COc1cc(C(=O)Nc2ccc(F)cc2F)cc(OC)c1OC the results were FBW7 act -0.1, MITF inh -18.7, TEAD-YAP block -8.8 and GPR151 activ -0.5.
`c1ccc(-n2cnc3c(NC4CC4)nc(Nc4ccccn4)nc32)cc1` gave FBW7 act 0.0, MITF inh 6.8, TEAD-YAP block 47.0* and GPR151 activ -0.2.
For COc1cc2cc3c(N)c(C(=O)Nc4ccc(C(C)=O)cc4)sc3nc2cc1OC the results were FBW7 act 0.0, MITF inh 2.6, TEAD-YAP block 9.1 and GPR151 activ 0.6.
For O=C(O)c1ccc(S(=O)(=O)c2ccc(F)cc2)c([N+](=O)[O-])c1 the results were FBW7 act 0.4, MITF inh 9.7, TEAD-YAP block -3.9 and GPR151 activ -1.0.
`COc1ccccc1N/C=C/C(=O)c1ccccc1` gave FBW7 act 0.0, MITF inh 4.5, TEAD-YAP block 45.5* and GPR151 activ -1.3.
CCCOc1ccc(C2NC(=O)NC(C)=C2C(=O)OC2CCCCCC2)cc1 (stereo not given) was read as FBW7 act 0.0, MITF inh -13.3, TEAD-YAP block 1.8 and GPR151 activ 0.6.
For CONC(=O)[C@@H](NC(=O)c1ccccc1Oc1nc(OC)cc(OC)n1)C(C)C the results were FBW7 act 0.2, MITF inh -4.4, TEAD-YAP block 7.3 and GPR151 activ 3.8.
